For 20 compounds, growth inhibition results are on record in PubChem BioAssay (NCI).

Assay [1] is described as follows: NCI Yeast Anticancer Drug Screen. Data for the rad50 strain (AID 155).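 Further: 0% = growth of vehicle-only cultures of the same strain.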 Particulars: S. cerevisiae rad50 strain growth inhibition; at 50.0 µM; active compounds read high. The gist of the method: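 Relative growth inhibition (compound vs vehicle) was measured in yeast with a defined repair-gene alteration.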
Assay [2] in a line: NCI Yeast Anticancer Drug Screen. Data for the mec2-1 strain (AID 157). The following applies: S. cerevisiae mec2-1 strain, at 50.0 µM, active compounds read high. The method in brief:
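Compounds were applied to mec2-1 yeast cells. Their growth was then compared with that of vehicle-treated cultures to give growth inhibition.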

Assay [3] is described as follows: NCI Yeast Anticancer Drug Screen. Data for the sgs1 mgt1 strain (AID 161).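 Further: 0% = growth of cultures given vehicle only.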 Particulars: S. cerevisiae sgs1 mgt1 strain, at 50.0 µM, active compounds read high. The gist of the method:
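This yeast growth screen uses a strain with defined DNA-repair lesions; compound-treated growth is compared with vehicle-treated growth.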

Assay [4] in a line: NCI Yeast Anticancer Drug Screen. Data for the cln2 rad14 strain (AID 165).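 Further: 0% = growth equal to vehicle treated cultures.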 Particulars: S. cerevisiae cln2 rad14 strain, at 50.0 µM, active compounds read high. The gist of the method:
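Strain: cln2 rad14 yeast, altered in cell cycle control and DNA damage repair. Read-out: growth inhibition vs vehicle.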

Assay [5] can be described thus: NCI Yeast Anticancer Drug Screen. Data for the bub3 strain (AID 167). Particulars: S. cerevisiae bub3 mutant strain, at 50.0 µM, active compounds read high. The gist of the method: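 Screening used yeast with an engineered genetic alteration affecting cell cycle control. Compound-exposed cultures were compared with vehicle cultures, and reduced growth was taken as inhibition.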

Assay [6] can be described thus: NCI Yeast Anticancer Drug Screen. Data for the mlh1 rad18 strain (AID 175). The following applies: S. cerevisiae mlh1 rad18 strain growth inhibition; at 50.0 µM; active compounds read high. The method in brief:
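A repair-deficient yeast strain is exposed to test compound, and growth is scored relative to vehicle-treated controls.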

This is part of a sample that, as a whole, favours compounds with a hit. Of some 79,000 tested, about 15% had one in any assay. Unmarked numbers belong to inactive results. The source made the active and inactive calls. No stated cut-off is given here; in the data, active means growth inhibition above about 70%; inactive means the rest.

Consider `O=C(O)CC1OCC=C2C[N+]3([O-])CCC45c6ccccc6NC4C1C2CC53` (stereo not given), for which the growth inhibition in assay [1] is -1.5%; in assay [2] it was 19.7%; in assay [3], -16.1%; in assay [4] it was -31.9%; in assay [5], -35.4%; in assay [6], 10.6%.
Turning to `O=C1NNC=Nc2ccc(cc2)S(=O)(=O)c2ccc(cc2)N=CNNC1=O`, the growth inhibition is 41.5% in assay [1]; -1.9% in assay [2]; -20.1% in assay [3]; -9.15% in assay [4]; -5.85% in assay [5]; -45.9% in assay [6].
On to `CCNC(=S)Nc1ccc(OCC)cc1`, for which the growth inhibition in assay [1] is 14.2%; in assay [2], 24.3%; in assay [3], 31.4%; in assay [4], -18.1%; in assay [5], 33.9%; in assay [6] it was 16.4%.
As for `CCCCCC1=CC(=O)C=C(OC)C12C(=O)Oc1cc(O)c(C(=O)O)c(CCCCC)c12` (stereo not given), the growth inhibition in assay [1] is 32.4%; in assay [2], 37%; in assay [3], 28.2%; in assay [4] it was 48.4%; in assay [5] it was 18.6%; in assay [6], 33.8%.
Turning to `Clc1cccc(-c2ncc(-c3ccccc3)o2)c1`, the growth inhibition in assay [1] was 8.7%; in assay [2] it was -3.8%; in assay [3] it was -0.6%; in assay [4], -29.2%; in assay [5], 2.15%; in assay [6], 19.1%.
Take `O=C(O)/C(=N\O)c1cnnn1-c1ccccc1`: the growth inhibition is -5.95% in assay [1]; 11.9% in assay [2]; -8.45% in assay [3]; 3.35% in assay [4]; -17.6% in assay [5]; -25.9% in assay [6].
Consider `CCCCCCCCCCN=C(N)CSSCC(N)=NCCCCCCCCCC`, for which the growth inhibition is 96.2% (active) in assay [1]; 97% (active) in assay [2]; 97.1% (active) in assay [3]; 92.8% (active) in assay [4]; 95% (active) in assay [5]; 97.4% (active) in assay [6].
Turning to `Cc1ccc(CN(CCO)Cc2ccccc2)cc1`, the growth inhibition was 1.75% in assay [1]; 39% in assay [2]; 28.1% in assay [3]; 0.65% in assay [4]; 43.1% in assay [5]; 47.1% in assay [6].
As for `CCCCNC(=O)OCCN(C)CCOC(=O)NCCCC`, the growth inhibition was -15.7% in assay [1]; -21.9% in assay [2]; -17.2% in assay [3]; 3.05% in assay [4]; 6.2% in assay [5]; 3.55% in assay [6].
For `Cc1cc2c(cc1C)[n+](=O)c(C(=O)CC(=O)C(=O)Nc1ccccc1C(C)C)c(C)n2[O-]`, the growth inhibition in assay [1] is -26.4%; in assay [2], -4.75%; in assay [3] it was -51.6%; in assay [4], 13.1%; in assay [5], -14.4%; in assay [6], -33.6%.
For `CNC(=O)c1cccc([N+](=O)[O-])c1`, the growth inhibition in assay [1] is 32.1%; in assay [2], 19.8%; in assay [3], 21.7%; in assay [4], -31.2%; in assay [5], 7.25%; in assay [6] it was 30.2%.
Take `CC(=O)N/N=C/c1ccc(C)cc1`: the growth inhibition in assay [1] was 6.6%; in assay [2], -1.3%; in assay [3], -11.1%; in assay [4], -0.9%; in assay [5], -11.8%; in assay [6], 1.75%.
For the compound `CCCC(CCC)C(=O)[O-].CCCC(CCC)C(=O)[O-].CCCC(CCC)C(=O)[O-].CCCC(CCC)C(=O)[O-].[Cu+2].[Cu+2]`, the growth inhibition in assay [1] was 1.4%; in assay [2], 13.4%; in assay [3], -2.8%; in assay [4], 19.9%; in assay [5] it was 20%; in assay [6], 14.2%.
For the compound `OCC1=CC(c2ccccc2)(c2ccccc2)c2ccccc21`, the growth inhibition in assay [1] was 95.2% (active); in assay [2], 96.3% (active); in assay [3] it was 96.7% (active); in assay [4] it was 93.2% (active); in assay [5], 95.5% (active); in assay [6] it was 95.4% (active).
Regarding `COc1ccc2c(c1)C(N)=C(c1ccccc1OC)C2=O`, the growth inhibition in assay [1] was -8.45%; in assay [2], 3.9%; in assay [3], 4.95%; in assay [4] it was -8.15%; in assay [5], -7.4%; in assay [6], -38.5%.
`CC1=NN(C(=O)Cc2ccccc2)C(=O)/C1=C\c1ccccc1O`: the growth inhibition in assay [1] is -10.1%; in assay [2], -39%; in assay [3], -43.2%; in assay [4], -5.7%; in assay [5], -26.2%; in assay [6], -39.9%.
`c1ccc(-c2nnc(-c3ccc4ccccc4c3)o2)cc1`: the growth inhibition in assay [1] is -0.1%; in assay [2], -6.5%; in assay [3], 1.1%; in assay [4], -40%; in assay [5] it was 13.4%; in assay [6] it was -2%.
As for `CC(NC(=O)OCC[P+](c1ccccc1)(c1ccccc1)c1ccccc1)C(=O)O` (stereo not given), the growth inhibition was -14.2% in assay [1]; -4.35% in assay [2]; -11.6% in assay [3]; 3.45% in assay [4]; -27.1% in assay [5]; -55.2% in assay [6].
As for `CC1C=CC(C(=O)Nc2ccc(Cl)c(Cl)c2)N1C` (stereo not given), the growth inhibition in assay [1] is 1%; in assay [2], 12.2%; in assay [3] it was 7.6%; in assay [4], -33.9%; in assay [5], -11.9%; in assay [6], 2.75%.
With `O=S(=O)(CS(=O)(=O)c1ccccc1Br)c1ccccc1Br`, the growth inhibition in assay [1] is -7.65%; in assay [2], 30.3%; in assay [3], -16%; in assay [4], 13%; in assay [5] it was 1.95%; in assay [6] it was 6.95%.
